Inconclusive results are not listed. The source made the active and inactive calls. Calls follow the shape of the dose curve; as a rule, active = well fitted curve in the direction sought with a large enough effect; inconclusive = small, poorly fitted or top-dose-only effect, or another doubt; inactive = no such curve, though single readings can be large; an effect the other way counts as inactive or inconclusive.
Key:
NIH3T3 = assay: qHTS assay to identify novel small-molecules to repurpose for Merkel cell carcinoma treatment (AID 1296009); settings: MCC and control cell lines, CellTiter-Glo viability, 72 h; at 44.8 µM (top of the series) unless noted; also: nearly all actives have a fitted effect of over 60% in size
How it was run: (§1)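 Dose-response viability screen; 72 hr exposure at 37 degree celsius; CellTiter-Glo added, 10 min room temperature, luminescence read; RLUs scaled between no-cell and DMSO wells.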

C33A = assay: Primary qHTS to identify gynecologic anti-cancer compounds using libraries of approved drugs and bioactive compounds (AID 1345084); settings: Gynecologic cancer cell panel viability, ATPlite luminescence, 48 h; series mostly up to 57.5 µM; also: nearly all actives have a fitted effect of over 55% in size; also: potency is read from the fitted curve at half-maximal effect
How it was run: (§2)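 Luminescence from the ATPlite ATP-monitoring reagent indicates viable cell number; lower signal means cytotoxicity. Cells received compound 16 h after seeding and were exposed for 48 h across five concentrations.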

CAOV3 = assay: as above; settings: Gynecologic cancer cell panel viability, ATPlite luminescence, 48 h; series mostly up to 57.5 µM
How it was run: as §2

CASKI = assay: as above; settings: Gynecologic cancer cell panel viability, ATPlite luminescence, 48 h; series mostly up to 57.5 µM
How it was run: as §2

Es-2 = assay: as above; settings: Gynecologic cancer cell panel viability, ATPlite luminescence, 48 h; series mostly up to 57.5 µM
How it was run: as §2

HeLa = assay: as above; settings: Gynecologic cancer cell panel viability, ATPlite luminescence, 48 h; series mostly up to 57.5 µM
How it was run: as §2

Hek293T = assay: as above; settings: Gynecologic cancer cell panel viability, ATPlite luminescence, 48 h, control line for the selectivity index; series mostly up to 57.5 µM
How it was run: as §2

JEG-3 = assay: as above; settings: Gynecologic cancer cell panel viability, ATPlite luminescence, 48 h; series mostly up to 57.5 µM
How it was run: as §2

OV90 = assay: as above; settings: Gynecologic cancer cell panel viability, ATPlite luminescence, 48 h; series mostly up to 57.5 µM
How it was run: as §2

PA-1 = assay: as above; settings: Gynecologic cancer cell panel viability, ATPlite luminescence, 48 h; series mostly up to 57.5 µM
How it was run: as §2

SKOV3 = assay: as above; settings: Gynecologic cancer cell panel viability, ATPlite luminescence, 48 h; series mostly up to 57.5 µM
How it was run: as §2

Tov-21-G = assay: as above; settings: Gynecologic cancer cell panel viability, ATPlite luminescence, 48 h; series mostly up to 57.5 µM
How it was run: as §2

Tov112D = assay: as above; settings: Gynecologic cancer cell panel viability, ATPlite luminescence, 48 h; series mostly up to 57.5 µM
How it was run: as §2

UISO = assay: qHTS assay to identify novel small-molecules to repurpose for Merkel cell carcinoma treatment (AID 1296009); settings: MCC and control cell lines, CellTiter-Glo viability, 72 h; series mostly up to 46 µM; also: nearly all actives have a fitted effect of over 60% in size
How it was run: as §1

WaGa = assay: as above; settings: MCC and control cell lines, CellTiter-Glo viability, 72 h; series mostly up to 46 µM
How it was run: as §1
% is scaled to controls: 0 for no effect and ±100 for the full control effect.

CC(C)/C=C1\NC(=O)C(C(C)C)n2c1nc1c(c2=O)C=CC=CO1 (configuration not stated)
inactive: outcome (NIH3T3) | Potency (C33A) | Potency (CAOV3) | Potency (CASKI) | Potency (Es-2) | Potency (HeLa) | Potency (Hek293T) | Potency (JEG-3) | Potency (OV90) | Potency (PA-1) | Potency (SKOV3) | Potency (Tov-21-G) | Potency (Tov112D)

C[C@@H]1O[C@@H](O[C@H]2[C@H](OC(=O)[C@]34CCC(C)(C)C[C@H]3C3=CCC5[C@@]6(C)C[C@H](O)[C@H](O[C@@H]7O[C@H](CO)[C@@H](O)[C@H](O)[C@H]7O)[C@@](C)(CO)C6[C@H](O)C[C@@]5(C)[C@]3(C)C[C@H]4O)OC[C@H](O)[C@@H]2O)[C@H](O)[C@H](O)[C@H]1O[C@@H]1OC[C@@H](O)[C@H](O[C@H]2OC[C@](O)(CO)[C@H]2O)[C@H]1O (some centres not stated)
inactive: outcome (NIH3T3) inactive [at 9.27 µM] | activity change, negative = cytotoxicity (C33A) 6.39% [at 6.55 µM] | activity change, negative = cytotoxicity (CAOV3) 27.3% [at 6.55 µM] | activity change, negative = cytotoxicity (CASKI) -4.03% [at 6.55 µM] | activity change, negative = cytotoxicity (Es-2) 1.52% [at 6.55 µM] | activity change, negative = cytotoxicity (HeLa) 19.6% [at 6.55 µM] | activity change, negative = cytotoxicity (Hek293T) -3.35% [at 6.55 µM] | activity change, negative = cytotoxicity (JEG-3) 13.7% [at 6.55 µM] | activity change, negative = cytotoxicity (OV90) -6.86% [at 6.55 µM] | activity change, negative = cytotoxicity (PA-1) 24.7% [at 6.55 µM] | activity change, negative = cytotoxicity (SKOV3) 19.1% [at 6.55 µM] | activity change, negative = cytotoxicity (Tov-21-G) 8.26% [at 6.55 µM] | activity change, negative = cytotoxicity (Tov112D) 8.3% [at 6.55 µM]

CC(O)/C=C/C1OC(=O)CC1Nc1ccc(C(=O)O)cc1 (configuration not stated)
inactive: outcome (NIH3T3) | Potency (C33A) | Potency (CAOV3) | Potency (CASKI) | Potency (Es-2) | Potency (HeLa) | Potency (Hek293T) | Potency (JEG-3) | Potency (OV90) | Potency (PA-1) | Potency (SKOV3) | Potency (Tov-21-G) | Potency (Tov112D)

COC1=CC(=O)CC(C)C12Oc1cc(OC)cc(O)c1C2=O (configuration not stated)
inactive: outcome (NIH3T3) | Potency (C33A) | Potency (CASKI) | Potency (Es-2) | Potency (HeLa) | Potency (Hek293T) | Potency (JEG-3) | Potency (OV90) | Potency (PA-1) | Potency (Tov-21-G) | Potency (Tov112D)

O=C(O)c1ccccc1NCCc1ccccc1
inactive: Potency (UISO) | Potency (WaGa) | Potency (C33A) | Potency (CAOV3) | Potency (CASKI) | Potency (Es-2) | Potency (HeLa) | Potency (Hek293T) | Potency (JEG-3) | Potency (PA-1) | Potency (SKOV3) | Potency (Tov-21-G) | Potency (Tov112D)

CC(=O)OC1C(O)CC2(C)C(CCC(C)C23Cc2c(O)cc(CO)c(C=O)c2O3)C1(C)C (configuration not stated)
inactive: outcome (NIH3T3) inactive [at 17.4 µM] | Potency (C33A) | Potency (CAOV3) | Potency (CASKI) | Potency (Es-2) | Potency (HeLa) | Potency (Hek293T) | Potency (JEG-3) | Potency (OV90) | Potency (SKOV3) | Potency (Tov-21-G) | Potency (Tov112D)

CNC(C)C(=O)NC(C(=O)N1CCCC1c1nc(C(=O)c2ccc(F)cc2)cs1)C1CCCCC1 (configuration not stated)
inactive: outcome (NIH3T3) | Potency (C33A) | Potency (CASKI) | Potency (Es-2) | Potency (HeLa) | Potency (Hek293T) | Potency (JEG-3) | Potency (OV90) | Potency (PA-1) | Potency (Tov112D)

C[C@@H]1O[C@@H](O[C@H]2[C@H](OC(=O)[C@]34CCC(C)(C)C[C@H]3C3=CCC5[C@@]6(C)C[C@H](O)[C@H](O[C@@H]7O[C@H](CO)[C@@H](O)[C@H](O)[C@H]7O)[C@@](C)(CO)C6[C@H](O)C[C@@]5(C)[C@]3(C)CC4)OC[C@H](O)[C@@H]2O)[C@H](O)[C@H](O)[C@H]1O[C@@H]1OC[C@@H](O)[C@H](O[C@@H]2OC[C@](O)(CO)[C@H]2O)[C@H]1O (some centres not stated)
inactive: outcome (NIH3T3) inactive [at 9.27 µM] | activity change, negative = cytotoxicity (C33A) 7.14% [at 6.55 µM] | activity change, negative = cytotoxicity (CAOV3) 10.8% [at 6.55 µM] | activity change, negative = cytotoxicity (CASKI) 15.5% [at 6.55 µM] | activity change, negative = cytotoxicity (Es-2) 6.38% [at 6.55 µM] | activity change, negative = cytotoxicity (HeLa) 4.34% [at 6.55 µM] | activity change, negative = cytotoxicity (Hek293T) 3.42% [at 6.55 µM] | activity change, negative = cytotoxicity (JEG-3) 3.02% [at 6.55 µM] | activity change, negative = cytotoxicity (OV90) 1.6% [at 6.55 µM] | activity change, negative = cytotoxicity (SKOV3) 1.77% [at 6.55 µM] | activity change, negative = cytotoxicity (Tov-21-G) -2.34% [at 6.55 µM] | activity change, negative = cytotoxicity (Tov112D) 7.29% [at 6.55 µM]

NC1(C(=O)NC(CCO)c2ccc(Cl)cc2)CCN(c2ncnc3[nH]ccc23)CC1 (configuration not stated)
inactive: outcome (NIH3T3) | Potency (CAOV3) | Potency (CASKI) | Potency (Es-2) | Potency (HeLa) | Potency (JEG-3) | Potency (PA-1) | Potency (Tov112D)
active: Potency (C33A) 2240 nM | Potency (Tov-21-G) 1260 nM

COc1ccc(CCO[C@@H]2CCCC[C@H]2N2CC[C@@H](O)C2)cc1OC
inactive: outcome (NIH3T3) | Potency (C33A) | Potency (CAOV3) | Potency (CASKI) | Potency (Es-2) | Potency (HeLa) | Potency (Hek293T) | Potency (JEG-3) | Potency (OV90) | Potency (PA-1) | Potency (Tov-21-G) | Potency (Tov112D)

CCC(C(=O)O)c1ccc(N2Cc3ccccc3C2=O)cc1 (configuration not stated)
inactive: Potency (UISO) | Potency (WaGa) | Potency (C33A) | Potency (CAOV3) | Potency (CASKI) | Potency (Es-2) | Potency (HeLa) | Potency (Hek293T) | Potency (JEG-3) | Potency (PA-1) | Potency (SKOV3) | Potency (Tov-21-G) | Potency (Tov112D)

CC1CCC2(OC1)OC1CC3C4CC=C5CC(O)CC(O[C@@H]6OC[C@@H](O)[C@H](O)[C@H]6O)C5(C)C4CCC3(C)C1(O)C2C (some centres not stated)
inactive: Potency (C33A) | Potency (CAOV3) | Potency (CASKI) | Potency (Es-2) | Potency (HeLa) | Potency (Hek293T) | Potency (JEG-3) | Potency (OV90) | Potency (PA-1) | Potency (SKOV3) | Potency (Tov-21-G) | Potency (Tov112D)

COCCOc1ccc(N2CCN(CCn3ncc4c3nc(N)n3nc(-c5ccco5)nc43)CC2)cc1
inactive: Potency (C33A) | Potency (CAOV3) | Potency (CASKI) | Potency (Es-2) | Potency (HeLa) | Potency (Hek293T) | Potency (JEG-3) | Potency (OV90) | Potency (PA-1) | Potency (SKOV3) | Potency (Tov-21-G) | Potency (Tov112D)

CC(=O)O[C@@H]1[C@H](O)[C@@H](O[C@@H]2O[C@@H](C)[C@H](O[C@@H]3OC[C@@H](O)[C@H](O[C@@H]4OC[C@@H](O)[C@H](O)[C@H]4O)[C@H]3O)[C@@H](O[C@@H]3O[C@H](CO)[C@@H](O)[C@H](O)[C@H]3O)[C@H]2O)[C@H](OC(=O)[C@]23CCC(C)(C)C[C@H]2C2=CCC4[C@@]5(C)CC[C@H](O[C@@H]6O[C@H](C(=O)O)[C@@H](O)[C@H](O[C@@H]7OC[C@@H](O)[C@H](O)[C@H]7O)[C@H]6O[C@@H]6O[C@H](CO)[C@H](O)[C@H](O)[C@H]6O)[C@@](C)(C=O)C5CC[C@@]4(C)[C@]2(C)CC3)O[C@@H]1C (some centres not stated)
inactive: outcome (NIH3T3) inactive [at 4.96 µM] | activity change, negative = cytotoxicity (C33A) 0.359% [at 6.55 µM] | activity change, negative = cytotoxicity (CAOV3) 19.4% [at 6.55 µM] | activity change, negative = cytotoxicity (CASKI) -13.6% [at 6.55 µM] | activity change, negative = cytotoxicity (Es-2) -2.98% [at 6.55 µM] | activity change, negative = cytotoxicity (HeLa) 2.25% [at 6.55 µM] | activity change, negative = cytotoxicity (Hek293T) -2.1% [at 6.55 µM] | activity change, negative = cytotoxicity (JEG-3) -8.94% [at 6.55 µM] | activity change, negative = cytotoxicity (PA-1) -3.62% [at 6.55 µM] | activity change, negative = cytotoxicity (Tov-21-G) -5.86% [at 6.55 µM] | activity change, negative = cytotoxicity (Tov112D) 7.57% [at 6.55 µM]

— PubChem BioAssay (NCATS)
